# Reference: PubChem BioAssay AID641 (Vanderbilt High Throughput Screening Facility, 2007)
# Hit rate of the full screen: of about 58,000 compounds, about 3,400 (5.9%) were called active. The list comes from a sample in which actives are over-represented; it also holds similar structures and randomly drawn compounds. Values without a mark were called inactive.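 How the source made its calls: active means luminescence count or its row- and column-corrected plate score outside the 99.7% band of the plate's sample wells, on either side; inactive means the rest.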
# Biological target: D(1A) dopamine receptor (Homo sapiens) (UniProt P21728)
# Assay: D1 CRE-luciferase signal change, two-sided – cell-based, HEK293 D1, dopamine EC30, D1 allosteric modulator project, primary screen (AID 641)
# Settings: dopamine EC30 potentiation, at 10 µM, actives deviate in either direction
# Sequence of D(1A) dopamine receptor (Homo sapiens) (P21728 whole entry, looked up): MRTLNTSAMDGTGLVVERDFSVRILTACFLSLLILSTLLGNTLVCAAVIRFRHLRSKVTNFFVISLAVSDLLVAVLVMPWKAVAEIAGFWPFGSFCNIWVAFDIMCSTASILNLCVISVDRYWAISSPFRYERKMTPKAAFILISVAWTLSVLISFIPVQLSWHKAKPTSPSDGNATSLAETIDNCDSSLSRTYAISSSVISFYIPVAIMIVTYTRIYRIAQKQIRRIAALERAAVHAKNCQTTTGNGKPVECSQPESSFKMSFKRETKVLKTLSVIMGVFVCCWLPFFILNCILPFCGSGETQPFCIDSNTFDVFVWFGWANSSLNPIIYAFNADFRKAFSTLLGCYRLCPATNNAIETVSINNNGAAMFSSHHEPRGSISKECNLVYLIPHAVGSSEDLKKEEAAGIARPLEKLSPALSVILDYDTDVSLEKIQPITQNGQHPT
row,Compound,B-score
1,COc1ccc(CCNC(=O)CSc2nc(C)nc3c2oc2ccccc23)cc1OC,1.41
2,COCCCn1c(CCC(=O)O)ccc1-c1ccc(F)cc1,0.034
3,CC(=O)NC(C)(C)C1CC=C(C)/C(=N\O)C1 (stereo not drawn),0.674
4,Cc1ccc(C(=O)Nc2nnc(-c3ccncc3)s2)o1,-0.406
5,CC(=O)c1c(C)c[nH]c1C,-3.34 (active)
6,COc1ccc(-n2ncc3c(N4CCc5ccccc54)ncnc32)cc1,-3.03 (active)
7,CC1(C)CC(=O)C=C(NCc2ccncc2)C1,0.0608
8,O=C(NCc1cccnc1)c1ccc(CS(=O)(=O)c2ccc(Br)cc2)o1,-0.0969
9,CN=C1SC(C(=O)O)CC(=O)N1C (stereo not drawn),-0.346
10,COc1ccc(-n2c(SC)nc(O)cc2=O)cc1,0.0194
11,N#Cc1nc(N)nc(N(c2ccccc2)c2ccccc2)n1,4.55 (active)
12,CC1CCN(Cc2nc3c(c(=O)n(C)c(=O)n3C)n2CCc2ccccc2)CC1,0.377
13,Cn1c(SCc2c(F)cccc2Cl)nnc1-c1cnccn1,-0.043
14,Cc1ccc(C(c2nnnn2C(C)(C)C)N2CCc3ccccc3C2)cc1 (stereo not drawn),-2.5 (active)
15,CC(C)C(=O)Nc1c(C(=O)c2ccc(F)cc2)oc2ccccc12,1.66
16,CCC(=NC1CC(C)(C)NC(C)(C)C1)C1=C(O)CC(C)(C)CC1=O,-0.239
17,CCc1cc(=O)oc2cc(OCC(=O)N3CCCc4ccccc43)ccc12,8.41 (active)
18,CC(C[N+](C)(C)C)OC(N)=O (stereo not drawn),0.394
19,c1ccc(COc2nsnc2N2CCOCC2)cc1,5.03 (active)
20,Cc1cc(C)c2c(n1)nn1c(N3CCN(c4cccc(Cl)c4)CC3)cc(C)nc21,-0.0327
21,COC(=O)c1ccc(/C=N\n2c(C)nnc2C)cc1,-1.78
22,COc1cccc(NC(=O)CN(C)S(=O)(=O)c2ccc(C)cc2)c1,-0.881
23,CC(C)NS(=O)(=O)c1ccc(NC(=O)c2cccnc2)cc1,1.41
24,O=C(O)CSCc1nc2ccccc2s1,-0.539
25,COCCN1Cc2cccc(C(=O)Nc3ccccc3OC)c2C1=O,0.446

row,Compound,B-score
1,COc1ccc(-c2n[nH]c(C)c2-c2ccc(OC)c(OC)c2)c(O)c1,2.72 (active)
2,Cc1onc(-c2ccccc2)c1C(=O)N1CCOCC1,-1.43
3,O=C(CCCn1c(=O)[nH]c2cc(Cl)ccc2c1=O)NCCN1CCN(c2ccccc2)CC1,-3.76 (active)
4,COc1ccc(-c2cc(C(F)(F)F)n3nc(C(=O)N4CCOCC4)c(Cl)c3n2)cc1,-1.29
5,CCn1c(Cc2ccccc2)nnc1SCC(=O)Nc1ccccc1,-0.326
6,COc1cc(OC)c(NC(=O)c2ccc(Br)o2)cc1Cl,-0.284
7,CN1CCN(c2nc3c(c(=O)[nH]c(=O)n3C)n2Cc2cccc3ccccc23)CC1,-2.28
8,Cc1nonc1NC(=O)c1ccccc1Br,-0.0424
9,CCOc1ccccc1NC(=O)C1CCC(CNc2c(N3CCOCC3)c(=O)c2=O)CC1 (stereo not drawn),-0.266
10,N#Cc1nc(COc2ccc(Cl)cc2)oc1N1CCCC1,2.09
11,COc1ccc(OC)c(NC(=O)Cn2c(=O)oc3ccccc32)c1,0.945
12,Cc1ccc(C(c2nnnn2CS(=O)(=O)c2ccc(C)cc2)N2CCC(C(N)=O)CC2)cc1 (stereo not drawn),0.737
13,O=C(CCN1C(=O)COc2ccccc21)NCCCN1CCN(c2ccc(F)cc2)CC1,-2.68 (active)
14,CCS(=O)(=O)NCCc1ccc(OC)c(OC)c1,0.864
15,Cn1c(-c2ccc(F)cc2)cnc1SCC(=O)NCc1ccco1,-0.294
16,O=C(Oc1ccccc1)c1ccc2nccnc2c1,0.299
17,O=C(O)Cc1ccc(NC(=O)c2cccs2)cc1,-1.14
18,CC(C)C(=O)Nc1cccc(C(=O)Nc2ccc3c(c2)OCO3)c1,-3.26 (active)
19,O=C(Nc1c(C(=O)N2CCCCC2)cnn1-c1ccccc1)c1ccco1,-0.19
20,O=c1c2c(nc3n1CCCCC3)sc1c(O)cccc12,-6.41 (active)
21,CCCc1[nH]nc2c1C(C1CC=CCC1)C(C#N)=C(N)O2 (stereo not drawn),-0.104
22,COc1ccc(N2CCN(CCNC(=O)c3nnc(Cc4c(F)cccc4Cl)o3)CC2)cc1,-1.8
23,Cc1ccc(-n2nc3c(c2NC(=O)CCC2CCCCC2)CS(=O)C3)cc1 (stereo not drawn),-0.56
24,N/C(=N\c1nc2ccccc2o1)NC(=O)C(Cc1ccccc1)N1C(=O)c2ccccc2C1=O (stereo not drawn),-0.0263
25,CN(CC(=O)NC1CCCCC1)S(=O)(=O)c1cccc2cccnc12,-1.04

row,Compound,B-score
1,CCn1c(SCC(=O)Nc2ccc3c(c2)OCCO3)nc2c(c1=O)SC(C)C2 (stereo not drawn),2
2,CN(CCC#N)c1ncnc2scc(-c3ccccc3)c12,1.98
3,Fc1ccc(OCc2nn3c(Cn4nnc5ccccc54)nnc3s2)cc1,-0.628
4,O=c1/c(=C/c2ccc(CNS(=O)(=O)c3ccccc3)o2)sc2n1CCN=2,-0.139
5,CCOC(=O)c1[nH]c2c(c1C)C(=O)CC(c1ccc(N(C)C)cc1)C2 (stereo not drawn),-1.04
6,COCCNCCOCCOc1cccc(OC)c1,-0.824
7,COCCN(CC(=O)Nc1ccccc1C)S(=O)(=O)c1ccc(S(=O)(=O)N2CCCC2)cc1,0.0335
8,Cn1c(=O)c2cn(-c3cccc4ccccc34)cc2n(C)c1=O,3.56 (active)
9,CC(C)OC(=O)CN1C(=O)c2ccccc2C1=O,0.49
10,CCn1c(=N)c(C(=O)NCCCOC)cc2c(=O)n3cccc(C)c3nc21,-0.055
11,COC(=O)Nc1ncc(CN2C(=O)c3ccccc3C2=O)s1,3.19 (active)
12,C=CCOC(=O)C1=C(C)OC(N)=C(C#N)C1c1ccc(F)cc1 (stereo not drawn),0.241
13,O=C(NCc1ccco1)c1nc(-c2ccccc2)n(-c2ccccc2)n1,-1.33
14,COc1ccc2c(Cl)c(-c3nnco3)sc2c1,-2.33
15,O=C(OCc1ccccc1F)c1ccc2c(c1)OCCO2,0.452
16,Cc1ccccc1Cn1c(=O)[nH]c2ccccc21,-0.259
17,Cc1nc2c(-c3ccc(F)cc3)c(C)nn2c(C)c1CCC(=O)N1CCN(c2ccccn2)CC1,-0.178
18,CN(C)CCCNc1c2c(c(C#N)c3nc4ccccc4n13)CCC2,0.142
19,CC(C)(C)Nc1c(N)c(=O)oc2ccccc12,-1.25
20,CCOc1ccc2c(c1)cc(CN(C(=O)CC)C1CCCCC1)c1nnnn12,12.6 (active)
21,Cc1cc(C)nc(SCc2ccccc2C#N)n1,1.42
22,O=C(NCc1ccccn1)c1ccc2nc(-c3ccco3)c(-c3ccco3)nc2c1,7.64 (active)
23,CCCCn1c(SCC(=O)NCC2CCCO2)nc2ccc(N3CCOCC3)cc2c1=O (stereo not drawn),0.249
24,COc1ccc(Br)cc1S(=O)(=O)N1CCN=C1C,-0.0562
25,Cc1cc(C)nc(-n2nc(C)cc2NC(=O)c2ccc(Br)o2)n1,6.02 (active)

row,Compound,B-score
1,O=C(C1CCC1)N1CCc2cc(S(=O)(=O)NCc3cccnc3)ccc21,4.59 (active)
2,O=C(O)CCCC(=O)Nc1ccccc1-n1ccnc1,-0.0259
3,N#Cc1ccc(COC(=O)Cn2nnc(-c3ccccc3)n2)cc1,0.71
4,C=CCn1cnc2scc(-c3ccccc3)c2c1=O,10.5 (active)
5,CCOC(=O)C1CCCN(C(=O)c2cncc(Br)c2)C1 (stereo not drawn),0.42
6,C=C1c2cc(CC)ccc2NC(=O)N1c1ccc(C)cc1,-1.84
7,CCc1nc2ccccc2n(CCOCCOCCn2c(=O)c(CC)nc3ccccc32)c1=O,2.08
8,Cn1nnnc1SCc1cc(=O)[nH]c2ccccc12,0.325
9,CCOc1ccc(OCC)c(NC(=O)C(NS(=O)(=O)c2ccc3c(c2)oc(=O)n3C)C(C)C)c1 (stereo not drawn),-0.175
10,O=c1c2ccccc2oc2nc3n(c(=O)c12)CCCS3,0.013
11,O=C(CN1C(=O)c2ccccc2S1(=O)=O)N1CCc2ccccc21,-3.68 (active)
12,Cc1noc(NS(=O)(=O)c2ccc(N3CC(O)=C(c4ccccc4)C3=N)cc2)c1C,0.215
13,COc1ccc(-c2ccc(Nc3ccc(S(=O)(=O)N4CCCC4)cc3)nn2)cc1OC,1.72
14,c1nnc2c3c4c(sc3ncn12)CCC4,0.277
15,CCOC(=O)C(C)Oc1cccc2c(=O)n(CC(=O)N3CCc4ccccc43)ccc12 (stereo not drawn),0.245
16,O=C(NCc1ccco1)c1cccn2c(=O)c3cc(Br)ccc3nc12,-0.861
17,COc1ccccc1NC(=O)C1=C(C)NC2=C(C(=O)CCC2)C1c1ccc(C)o1 (stereo not drawn),0.26
18,CCOC(=O)c1cc(-c2ccc(Cl)s2)nc2c1c(C)nn2C,0.665
19,CCCc1nc(N)nc2c1C(=O)CC(C)(C)C2,14.2 (active)
20,Cc1nc2ccccc2c2oc(C(=O)NCC3CCCO3)cc12 (stereo not drawn),1.81
21,CCN1CCN(Cc2c(O)ccc3c(=O)c(-c4ccc(OC)c(OC)c4)c(C(F)(F)F)oc23)CC1,-0.698
22,CCSC(C)CC1C/C(=N/O)c2c(C)noc2C1 (stereo not drawn),3.09
23,CC1CCCCN1CC(=O)NCc1ccc2c(c1)OCO2 (stereo not drawn),0.0178
